Only some compounds are listed: those with a hit (about 6.2% of all), similar ones and a draw of the others.
RORg inh – ROR gamma (mouse) transcription inhibition; hit rate 5.4% among 310,000; Potency, µM (doses to about 53.6 µM), inactives show at the top dose activity change, negative = inhibition, actives largely listed as inhibitors; AID 2551; Drosophila S2 Gal4-RORgamma UAS-luciferase reporter, 20 h; also: nearly all actives have a fitted effect of over 60% in size
Target sequence (P51450 whole entry, looked up, the tested form may be a part): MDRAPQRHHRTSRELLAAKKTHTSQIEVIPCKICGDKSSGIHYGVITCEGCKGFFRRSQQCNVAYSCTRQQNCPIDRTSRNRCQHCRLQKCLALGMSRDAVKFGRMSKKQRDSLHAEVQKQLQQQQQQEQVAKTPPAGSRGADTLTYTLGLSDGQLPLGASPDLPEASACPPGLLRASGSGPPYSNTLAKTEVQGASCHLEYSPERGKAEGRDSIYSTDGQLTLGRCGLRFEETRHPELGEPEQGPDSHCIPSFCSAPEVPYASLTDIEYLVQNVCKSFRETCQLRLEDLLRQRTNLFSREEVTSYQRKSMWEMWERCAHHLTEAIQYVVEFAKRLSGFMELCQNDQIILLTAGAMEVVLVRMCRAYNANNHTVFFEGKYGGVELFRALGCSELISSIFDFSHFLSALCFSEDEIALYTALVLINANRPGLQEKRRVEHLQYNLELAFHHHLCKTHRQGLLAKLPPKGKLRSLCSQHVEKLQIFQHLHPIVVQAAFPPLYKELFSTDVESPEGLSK
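Luminescence from a UAS-regulated Photinus luciferase reporter in stably transfected Drosophila Schneider cells is measured; decreased signal marks ROR gamma inhibition. Fusion expression is induced by 700 uM copper sulfate for 20 hr.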
VP16 counter – Gal4-VP16 reporter inhibition counter-screen; Drosophila S2 Gal4-VP16 UAS-luciferase, luminescence, 20 h; Potency, µM (top dose mostly 53.6 µM), inactives show at the top dose activity, negative = inhibition, hits mostly inhibitors; hit rate 3.5% among 310,000;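 also: Gal4-VP16 expression switched on by copper sulfate through the metallothionein promoter; nearly all actives have a fitted effect of over 50% in size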
KinaseGlo FLuc – Kinase-Glo luciferase inhibition (counter-screen). Kinase-Glo luciferase, ATP luminescence, 8 min. Potency, µM (top dose mostly 38.3 µM), for inactives: top-dose activity change, negative = inhibition, most hits filed as inhibitors. hit rate 0.28% among 200,000; also: nearly all actives have a fitted effect of over 60% in size
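Luminescence was the read-out, taken after 8-minute incubation at ambient temperature. Luciferase turned over luciferin with 10 uM ATP in imidazole pH 7.2 buffer containing KCl, MgCl2, Tween 20 and BSA.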
The depositor's hits bear a star; [ ] = another dose, or the depositor's remark. Calls follow the shape of the dose curve; as a rule, active = well fitted curve in the direction sought with a large enough effect; inconclusive = small, poorly fitted or top-dose-only effect, or another doubt; inactive = no such curve, though single readings can be large; an effect the other way counts as inactive or inconclusive. % is scaled to controls: 0 for no effect and ±100 for the full control effect; potency is read from the fitted curve at half-maximal effect.

`COc1ccc(C(=O)Nc2nc3c(s2)Cc2cc(OC)ccc2-3)cc1` gave RORg inh inconclusive, VP16 counter 35µM* and KinaseGlo FLuc -4%.
For Cc1ccc(S(=O)(=O)CCc2nnc(NC(=O)c3cnccn3)s2)cc1 the results were RORg inh -18%, VP16 counter 0% and KinaseGlo FLuc 2%.
For O=C1c2cccc3cccc(c23)C(=O)N1CCN1CCN(C(=S)Nc2ccc(F)cc2)CC1 the results were RORg inh -33%, VP16 counter -2% and KinaseGlo FLuc -3%.
Screening O=C(NC1=NCCS1)c1ccc(Cl)c(Cl)c1 returned RORg inh 11µM* and VP16 counter inconclusive.
COC(=O)c1ccc(NC(=S)NCCc2ccccc2)cc1 was read as RORg inh inconclusive, VP16 counter -3% and KinaseGlo FLuc 4%.
O=C(COC(=O)COc1ccc(Cl)cc1)Nc1ccc(N2CCOCC2)cc1 was read as RORg inh 0%, VP16 counter 7% and KinaseGlo FLuc -2%.
For CCN1CCCc2cc(CN(CCN3CCOCC3)C(=S)Nc3cccc(Cl)c3)ccc21 the results were RORg inh 7.1µM*, VP16 counter -2%[10 µM] and KinaseGlo FLuc 1%.
CCn1c(C)nc2cc(C(=O)NNC(=O)c3ccc(Cl)nc3)ccc21 was read as RORg inh inconclusive, VP16 counter 21% and KinaseGlo FLuc 0%.
For CC(C)N1CCN(CCCc2ccccc2)CC1CCO (stereo not given) the results were RORg inh -14% and VP16 counter -12%.
Screening COc1ccc(OC)c(C2=Nn3c(nnc3-c3ccc(OC)c(OC)c3)SC2)c1 returned RORg inh -27% and VP16 counter 28%.
`Cc1ccc(C(=O)NCCCNC(=O)c2ccccc2C)cn1` gave RORg inh 45% and VP16 counter -4%.
COc1ccccc1N(CC(=O)NC1CCCCC1)C(=O)CNC(=O)c1cccs1 was read as RORg inh -10% and VP16 counter -6%.
`CCOc1ccc(OCC)c(NC(=O)CCCN2C(=S)NC(C)(C)CC2C)c1` (stereo not given) gave RORg inh 6.3µM*, VP16 counter 6.3µM* and KinaseGlo FLuc -1%.
For Cc1nn(Cc2ccccc2Cl)c(C)c1NC(=O)c1ccn(C)n1 the results were RORg inh 35%, VP16 counter -2% and KinaseGlo FLuc -3%.
For Cc1cc(OCC(=O)Nc2cnn(CCCC(=O)O)c2)ccc1[N+](=O)[O-] the results were RORg inh 16% and VP16 counter 7%.
`c1cc(Nc2ncnc3sc4c(c23)CCC4)ccn1` gave RORg inh -1%, VP16 counter 10% and KinaseGlo FLuc 1%.
For CCOc1ccc2nc(NC(=O)C3=NN(c4ccccc4)C(=O)CC3)sc2c1 the results were RORg inh 2.8µM*, VP16 counter 18% and KinaseGlo FLuc 0%.
Screening Cc1ccccc1-c1cncnc1NC1CCNCC1 returned RORg inh 0%, VP16 counter 6% and KinaseGlo FLuc 0%.
Screening COc1ccc(C(=O)Nc2cccc(NC(=O)c3cccs3)c2)cc1 returned RORg inh 21% and VP16 counter 25%.
Screening Cc1ccc(CNC(=S)NC2CCCCC2)cc1 returned RORg inh 4µM* and VP16 counter 4µM*.
CCCCOc1ccc(S(=O)(=O)NNC(=O)c2cc3ccccc3o2)cc1 was read as RORg inh -4%[10 µM], VP16 counter -30% and KinaseGlo FLuc 2%.
For CC(C)CNC(=S)N1CCC(NC(=O)c2ccco2)CC1 the results were RORg inh -10%, VP16 counter -7%[10 µM] and KinaseGlo FLuc -1%.
`COC(=O)c1ccc(C(=O)OC)c(NC(=S)N2CCCC2)c1` gave RORg inh -32% and VP16 counter -7%.
Screening Cc1ccc([N+](=O)[O-])c(C)c1 returned RORg inh 0% and VP16 counter -6%.
`O=C(O)c1cccc(NC(=O)c2ccc3c(c2)C(=O)N(CC2CCCO2)C3=O)c1` (stereo not given) gave RORg inh 0.56µM*, VP16 counter -30% and KinaseGlo FLuc -10%.
CCCCCc1ccc(-c2cn(Cc3ccc(C(=O)c4ccccc4)cc3)nn2)cc1 was read as RORg inh 5% and VP16 counter -3%.
`O=C(NC(=S)Nc1ccc(Br)cc1)C1CCCCC1` gave RORg inh 5µM* and VP16 counter 7.9µM*.
Screening CC1(C)CCC2=C(O1)c1ccccc1C(=O)C2=O returned RORg inh 2.5µM*, VP16 counter 5.6µM* and KinaseGlo FLuc 5%.

From PubChem
